Most compounds without a hit are left out; they make up all but 2.2% or so of the library.
Mito fusion act – qHTS Assay for Small Molecule Inhibitors of Mitochondrial Division or Activators of Mitochondrial Fusion | S. cerevisiae fusion-defective mutant growth rescue, CellTiterGlo 48 h | actives 0.23% (n = 320,000) | Potency, µM (titrated, usually from 46.1 µM), hits mostly activators | AID 485298, 2010; note: nearly all actives have a fitted effect of over 45% in size
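Growth-rescue viability read-out: after 48 h at the non-permissive 37C in glycerol/ethanol YPEG, yeast mitochondrial fusion mutants are measured by CellTiterGlo luminescence; compounds (23 nl pinned per well) restoring growth score as division inhibitors or fusion activators.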
Abeta yeast res – qHTS for compounds that reverse cellular toxicity of Amyloid beta (A-beta) peptide in yeast: Primary Screen. yeast expressing A-beta42, growth rescue, OD600, 48 h; response scale: 0% DMSO, 100% iron-clioquinol control. Potency, µM (doses to about 46.1 µM), actives largely listed as activators. actives 0.063% (n = 410,000). AID 1347071, 2019; note: nearly all actives have a fitted effect of over 55% in size
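Yeast A-beta toxicity model in growth medium with pinned compounds, 48 h at 30 C; growth read as absorbance at 600 nm. Normalized to FeCl3/clioquinol equimolar mix (positive) and DMSO (negative).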
aSyn yeast inh – qHTS of alpha-syn Inhibitors. Yeast expressing alpha-synuclein, growth rescue, BacTiter-Glo, 24 h. Potency, µM (top dose mostly 46.1 µM), usual class: activators. actives 0.14% (n = 370,000); note: nearly all actives have a fitted effect of over 65% in size
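Screening used galactose-induced yeast with toxic alpha-synuclein levels, exposed to compound for 24 hr at 30 deg C. Cell growth, read with BacTiter-Glo luminescence, gave the measured signal.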
ERG-DNA inh – qHTS for Small Molecule Inhibitors of the ERG Ets/DNA interaction | fluorescence polarization, His-ERG Ets domain / labelled DNA | Potency, µM (titrated, usually from 76.9 µM), most hits filed as inhibitors | actives 0.028% (n = 370,000) | AID 624246, 2012; active = well fitted inhibition curve with a large enough effect in the polarisation, with a control signal flat; inconclusive = small, poorly fitted or top-dose-only effect, or effect the other way, or a change in a side signal; inactive = no such curve, though single readings can be large or run the other way; the % refers to the polarisation;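 note: polarization taken with two DNA probes labelled with fluorescein and Texas red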
Target sequence (P11308 whole entry, looked up, the tested form may be a part): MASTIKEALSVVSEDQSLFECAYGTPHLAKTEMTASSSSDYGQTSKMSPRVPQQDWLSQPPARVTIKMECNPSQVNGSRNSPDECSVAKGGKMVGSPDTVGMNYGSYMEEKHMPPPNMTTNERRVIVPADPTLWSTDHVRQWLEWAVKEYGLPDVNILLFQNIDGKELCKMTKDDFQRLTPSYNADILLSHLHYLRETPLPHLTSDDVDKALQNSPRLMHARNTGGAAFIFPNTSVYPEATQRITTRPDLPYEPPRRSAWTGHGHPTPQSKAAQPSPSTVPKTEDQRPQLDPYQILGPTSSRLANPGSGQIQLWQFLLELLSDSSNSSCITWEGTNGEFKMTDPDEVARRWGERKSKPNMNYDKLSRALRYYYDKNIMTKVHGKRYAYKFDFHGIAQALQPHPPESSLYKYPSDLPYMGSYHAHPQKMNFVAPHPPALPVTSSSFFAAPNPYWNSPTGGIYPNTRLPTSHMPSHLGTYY
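His-tagged ERG Ets domain (1 uM in the protein solution; 300mM KCl, 50mM Tris-HCl, 1mM EDTA, 1mM DTT, pH 7.5) received compound, then a probe mix of 5 nM fluorescein-DNA and 100nM Texas-615-DNA. Fluorescence polarization was read for both dyes.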
TDP-43 yeast inh – qHTS of TDP-43 Inhibitors; AID 652104, 2013; actives 1.8% (n = 410,000); TDP-43 expressing yeast growth rescue, BacTiter-Glo, 24 h; Potency, µM (titrated, usually from 46.1 µM), hits mostly activators; note: nearly all actives have a fitted effect of over 50% in size
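Yeast cells expressing TDP-43 under galactose induction are exposed to compounds for 24 hr at 30 deg C. BacTiter-Glo luminescence measures growth, so protective compounds score as activators.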
FUS suppressor – qHTS for Suppressors of FUS Proteinopathy: Primary screen using FUS-linked yeast assay; AID 1347120, 2019; Potency, µM (doses to about 76.6 µM), usual class: activators; S. cerevisiae FUS-expressing, growth rescue, OD600, 24 h; actives 0.24% (n = 390,000); note: nearly all actives have a fitted effect of over 55% in size
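Read-out: OD at 600 nm after 24hr at 30C, reporting rescue of FUS-induced yeast toxicity. Cells at OD 0.005 in galactose (2%) minimal medium; compounds tested in a dilution series; CP55940 titration from 92uM final as control.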
Numbers stand for hits; n = inactive; u = inconclusive; x = no result given; [ ] = dose if it differs, or a comment. Unless noted, calls come from the whole dose curve; as a rule, active = well fitted curve in the direction sought with a large enough effect; inconclusive = small, poorly fitted or top-dose-only effect, or another doubt; inactive = no such curve, though single readings can be large; an effect the other way counts as inactive or inconclusive.

SMILES	Mito fusion act	Abeta yeast res	aSyn yeast inh	ERG-DNA inh	TDP-43 yeast inh	FUS suppressor
CCOc1ncccc1C(=O)Nc1ccc(F)cc1	n	n	n	n	n	n
COc1cccc(N2CC(NC(=O)c3ccc(S(=O)(=O)N4CCOCC4)cc3)CC2=O)c1 (centres undefined)	x	n	x	n	n	n
O=C(NC(=S)Nc1cccc([N+](=O)[O-])c1)C1CCCC1	n	u	n	n	13µM	n
O=S(=O)(c1ccccc1F)N1CCN(c2nc(-c3cccnc3)nc3ccccc23)CC1	u	n	n	n	n	n
CCCC1CCC2(CC1)CCC2OC(=S)NCc1cccc(OC)c1 (centres undefined)	x	x	x	x	x	n
COc1ccc(-c2cc(NC=O)c3ncc(-c4cccc(C(F)(F)F)c4)n3c2)c(OC)c1	x	n	n	x	15.8µM	u
CCCCNc1c(-c2ccc(SC(C)CC)cc2)nc2cnccn12 (centres undefined)	x	n	n	n	n	10µM
CCn1c(=O)c2sccc2n2c(CCCC(=O)Nc3ccc(OC)c(OC)c3)nnc12	x	n	x	n	n	n
CC(=O)NC1=C(C#N)CCC1	x	x	n	x	x	x
O=C(Cc1cccs1)N(Cc1cccs1)C1(C(=O)NC2CCCC2)CCCCC1	n	n	n	n	20µM	n
Cc1ccc(C)n1-c1ccc(C(=O)N2CCOCC2)cc1	n	n	n	n	n	35µM
Cc1c(OCC(=O)C(C)(C)C)ccc2c(-c3ccccc3)cc(=O)oc12	n	u	n	n	25.1µM	n
O=C(Nc1nc2ccsc2c(=O)s1)c1ccco1	n	n	n	n	n	n
CCOC(=O)c1cc(OC(=O)c2ccccc2)n(-c2ccccc2)n1	n	n	n	n	n	n
CN(C)c1ccc(NC(=O)Cn2nnc3sc4c(c3c2=O)CCC(C(C)(C)C)C4)cc1 (centres undefined)	x	n	x	n	n	n
CCOC(=O)[C@@H]1[C@H]2COc3cc(OC)ccc3[C@H]2N2C(=O)N(c3ccc(Cl)cc3)C(=O)[C@]12C	x	n	n	n	n	u
COc1ccc(C)cc1NC(=O)c1ccc2c(c1)OCO2	n	n	n	n	13µM	n
CC(=O)C1=CCC(c2ccc(Cl)cc2)N(S(=O)(=O)c2ccccc2)C1 (centres undefined)	x	n	u	x	14µM	n
Cc1cccc(/C(N)=N/OC(=O)Cc2cccc3ccccc23)c1	n	n	n	n	11µM	n
CCCn1c2ccccc2c2cnn(CC(=O)NC(CCSC)C(=O)OC)c(=O)c21 (centres undefined)	x	n	x	n	n	n
Fc1ccccc1Cn1cc(C(=S)N2CCOCC2)c2ccccc21	n	u	20µM	n	u	n
COc1ccc(-c2nc(C(N)=O)c3c(n2)n(-c2ccccc2OC)c(=O)n3C)c(OC)c1	x	n	n	n	n	n
Cc1ccc(N2CCN(c3nc4ccc(C)cc4n4nnnc34)CC2)c(C)c1	x	n	x	n	n	n
O=C(NCCS(=O)(=O)N1CCN(c2ccc(F)cc2)CC1)c1cccc(C(F)(F)F)c1	x	u	x	n	10µM	n
O=C(Cc1ccc(Cl)cc1)NCC(c1cccs1)S(=O)(=O)c1ccc(F)cc1 (centres undefined)	x	n	x	n	35µM	u
SMILES	Mito fusion act	Abeta yeast res	aSyn yeast inh	ERG-DNA inh	TDP-43 yeast inh	FUS suppressor
Cc1cc(C)c(COc2ccc(/C=N/n3c(C)n[nH]c3=S)cc2)c(C)c1	n	u	n	n	20µM	n
CCCCn1c(=O)c(-c2ccccc2)c(O)c2ccccc21	n	n	n	n	18µM	n
COc1ccc(CNc2ncnc3nc[nH]c23)cc1	x	x	n	x	x	x
CC(C)COc1ccc(S(=O)(=O)NNC(=O)c2cc3ccccc3o2)cc1	u	n	u	n	n	x
O=C(Cn1c(=O)nc(-c2ccccc2)c2ccccc21)NCc1ccccc1Cl	x	n	x	n	n	n
CCOC(=O)c1oc2ccc(S(=O)(=O)n3nc(-c4ccccc4)cc3N)cc2c1C	n	n	n	n	n	n
O=C(NCc1ccc2c(c1)CCN2C(=O)c1ccc(F)cc1)c1cc2ccccc2[nH]1	x	n	x	n	32µM	n
CCCC1CCC2(CC1)CCC2OC(=S)Nc1ccccc1Cl (centres undefined)	x	x	x	x	x	n
Cn1c(=O)c2c(-c3ccc(Br)cc3)n(Cc3ccc(F)cc3)cc2n(C)c1=O	x	n	x	n	n	n
CCOC(=O)c1c(NC(=O)COC(=O)c2ccc([N+](=O)[O-])cc2)sc(C(=O)N(C)C)c1C	n	u	n	n	n	n
Cc1ccc([C@@H]2CC=C(C(=O)O)[C@H](c3cccc(F)c3)N2S(=O)(=O)c2ccccc2C)cc1	x	n	n	n	n	n
Cc1cccc(OCC(=O)Nc2ccc(Cl)c(-c3nc4ccccc4[nH]3)c2)c1	x	n	x	n	35µM	u
CCOc1ccc(OCC)c(NS(=O)(=O)c2cc(-c3cnc(C)o3)ccc2OC)c1	x	n	x	n	n	n
Cc1nc2c(-c3ccccc3)c(C)nn2c(C)c1CCC(=O)N1CCN(c2ccc(F)cc2)CC1	x	n	x	n	14.1µM	n
OC(c1cccc(Cl)c1)c1nc(/C=C/c2ccccc2)cs1 (centres undefined)	x	n	n	x	8.91µM	n
Cc1ccc(SCCNC(=O)/C=C/c2ccc([N+](=O)[O-])cc2)cc1	16µM	n	n	n	n	n
O=C(C[n+]1ccncc1)c1ccc2ccccc2c1	x	x	n	x	x	x
CCOC(=O)c1ccc2oc(=O)n(Cc3ccccc3)c2c1	x	n	x	n	7.94µM	n
Cc1ccc(S(=O)(=O)C(CNC(=O)COc2ccc(Cl)cc2)c2ccco2)cc1 (centres undefined)	x	n	x	n	n	n
CN(C(=S)NC1CCCCC1)C1(c2ccccc2Cl)CCCCC1=O (centres undefined)	20µM	u	n	n	n[9.22 µM]	n
CCn1c(COc2ccccc2)nnc1SCC(=O)Nc1ccc(S(=O)(=O)Nc2cc(C)nc(C)n2)cc1	x	x	x	x	x	n
CCCCCc1nc2c(=O)n(C)c3ccccc3c2o1	n	n	n	n	u	n
OCCCn1c(C2CCCN2c2nc(-c3ccc(F)cc3)cs2)nc2cc(Cl)c(Cl)cc21 (centres undefined)	x	n	n	n	n	35µM
CCc1noc2nc(C)n(CC(=O)O)c(=O)c12	x	n	x	n	n	n
CC1(c2nnnn2-c2ccc3c(c2)OCCO3)CSCC(=O)N1CCc1c[nH]c2ccccc12 (centres undefined)	x	x	x	x	x	n
CCCCNc1c(-c2ccc(OC)c(Sc3ccc(OC)cc3)c2)nc2ccccn12	n	n	n	n	n	u
CSc1nc(S(=O)(=O)c2ccc(C)cc2)c(Cl)s1	n	n	n	n	12.6µM	n
CCN1C(=O)[C@@H]2[C@@H](c3ccc(SC4CCCCC4)c(OC)c3)N3CCCC[C@@]3(C(=O)OC)[C@@H]2C1=O	x	n	n	n	n	5µM

Screening data as filed in PubChem.
